From PubChem BioAssay (NCI) come the findings set out here.

Several values for one entry are separate records, joined by “and”; a condition that tells them apart may be missing. Equal values may be shown once. This is part of a sample that, as a whole, favours compounds with a hit. Of some 83,000 tested, about 20% had one in any assay.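 Each cell line was grown in a 96-well plate and treated with one concentration of compound for 48 hours. Values below 10 were considered active.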 Unmarked numbers belong to inactive results. Activity calls are given as the source filed them.

Test systems include NCI-H23 lung; NCI-H226 lung; NCI-H322M lung; HOP-62 NSCLC; NCI-H460 lung; HOP-92 NSCLC; NCI-H522 lung; A549/ATCC NSCLC; 786-0 renal; COLO 205 colon; DU-145 prostate; K-562 leukemia; MALME-3M melanoma; MDA-MB-231 breast; RXF 393 renal; SF-268 CNS; SF-295 CNS; SF-539 CNS; UACC-257 melanoma; M14 melanoma.
Holding throughout (test): NCI-60 one-dose screen, 48 h (100 = growth as untreated, 0 = no growth, -100 = all killed)
Common to all, as to conditions: 10 µM unless noted

On to `Nc1ccc2ccc(NS(=O)(=O)N3CCCCC3)cc2c1`, for which the growth with NCI-H23 lung is 43.8%; with NCI-H226 lung it was 15.2%; in the assay with NCI-H322M lung, 50.9%; in the assay with HOP-62 NSCLC, 35.4%; with NCI-H460 lung it was 7.56% (active); in the assay on HOP-92 NSCLC, 68%. The growth with NCI-H522 lung was 47.5%; in the assay with A549/ATCC NSCLC it was 39.3%; in the assay on 786-0 renal, 30.7%; in the assay on COLO 205 colon, -40.9% (active); in the assay on DU-145 prostate, 12.7%; in the assay with K-562 leukemia, 8.04% (active). Moreover, the growth in the assay on MALME-3M melanoma was 45.3%; in the assay with MDA-MB-231 breast, 11.8%; in the assay with RXF 393 renal it was 51.4%; with SF-268 CNS, 32.3%; in the assay with SF-295 CNS, 15.1%; in the assay with SF-539 CNS it was -21.7% (active). The figures for the growth with UACC-257 melanoma and in the assay on M14 melanoma were 87.7% and 11.2%, respectively.

As for `COc1cc(NCCCCCNC(C)C)c2ncccc2c1`, the growth is 104% and 90.3% with NCI-H23 lung; 90.5% and 94% with NCI-H226 lung; 82.7% and 104% in the assay with NCI-H322M lung; 87.3% and 92.5% in the assay on HOP-62 NSCLC; 103% and 117% with NCI-H460 lung; 82.5% with HOP-92 NSCLC. The growth with NCI-H522 lung is 92.2% and 42%; in the assay with A549/ATCC NSCLC, 101% and 94.7%; with 786-0 renal it was 94.4% and 89.3%; with COLO 205 colon, 91.7% and 87.9%; in the assay with DU-145 prostate it was 111%; with K-562 leukemia, 91.1% and 104%. Further, the growth is 99.6% and 125% with MALME-3M melanoma; 89% and 93.1% in the assay on MDA-MB-231 breast; 90.9% and 92.6% in the assay on RXF 393 renal; 93.5% in the assay on SF-268 CNS; 104% and 102% with SF-295 CNS; 91.9% and 78.1% in the assay with SF-539 CNS. Further, the growth with UACC-257 melanoma is 113% and 80.2%; in the assay with M14 melanoma it was 96.9% and 90.2%.

`O=C1C=CC(=O)N1Cc1ccco1`: the growth was 81.7% in the assay on NCI-H23 lung; 97.1% in the assay on NCI-H226 lung; 85.1% in the assay on NCI-H322M lung; 94.7% with HOP-62 NSCLC; 50.9% in the assay with NCI-H460 lung; 102% in the assay on HOP-92 NSCLC. The growth in the assay with NCI-H522 lung is 67.8%; with A549/ATCC NSCLC, 92.1%; in the assay with 786-0 renal, 104%; in the assay on COLO 205 colon it was 89.2%; in the assay on DU-145 prostate, 4.25% (active); in the assay on K-562 leukemia, 94.1%. Also, the growth is 94.5% in the assay with MALME-3M melanoma; 84% with MDA-MB-231 breast; 68.6% in the assay on RXF 393 renal; 89.7% in the assay on SF-268 CNS; 72.2% in the assay on SF-295 CNS; 108% in the assay with SF-539 CNS. Further, the figures for the growth in the assay on UACC-257 melanoma and with M14 melanoma were 104% and 85.3%, respectively.

`CN(C)C(=S)N(C)C`: the growth with NCI-H23 lung was 99.4%; in the assay on NCI-H226 lung, 108%; in the assay with NCI-H322M lung it was 140%; with HOP-62 NSCLC, 95.6%; with NCI-H460 lung it was 119%; in the assay with HOP-92 NSCLC, 93.4%. Also, the growth in the assay with NCI-H522 lung was 83.2%; with A549/ATCC NSCLC, 100%; with 786-0 renal, 108%; in the assay on COLO 205 colon, 123%; with DU-145 prostate it was 110%; with K-562 leukemia, 106%. Also, the growth with MALME-3M melanoma was 165%; with MDA-MB-231 breast, 111%; with RXF 393 renal, 114%; in the assay on SF-268 CNS it was 103%; in the assay with SF-295 CNS, 112%; in the assay on SF-539 CNS, 99.2%. The growth with UACC-257 melanoma was 107%; with M14 melanoma, 101%.

As for `CCN(CC)CCNC(=O)c1ccc(NCN2C(=O)NC(c3ccccc3)(c3ccccc3)C2=O)cc1`, the growth with NCI-H23 lung is 97.1% and 103%; in the assay on NCI-H226 lung, 95.6% and 100%; in the assay with NCI-H322M lung, 112% and 106%; in the assay on HOP-62 NSCLC, 116% and 99.7%; in the assay with NCI-H460 lung, 101% and 114%; in the assay with HOP-92 NSCLC, 86.2% and 105%. Moreover, the growth with NCI-H522 lung is 108% and 106%; in the assay on A549/ATCC NSCLC it was 95.3% and 107%; in the assay with 786-0 renal it was 101% and 115%; with COLO 205 colon it was 124% and 103%; in the assay with DU-145 prostate it was 108% and 122%; with K-562 leukemia it was 110% and 108%. Moreover, the growth is 96.1% in the assay on MALME-3M melanoma; 114% and 103% in the assay on MDA-MB-231 breast; 106% and 118% in the assay on RXF 393 renal; 102% and 101% with SF-268 CNS; 94.1% with SF-295 CNS; 104% in the assay on SF-539 CNS. The growth was 100% and 106% with UACC-257 melanoma; 105% and 96.3% in the assay with M14 melanoma.

On to `Nc1ccc(O)c(C(=O)O)c1`, for which the growth with NCI-H23 lung was 92.7% and 105% and 94.2%; with NCI-H226 lung, 95.4% and 92.4% and 116%; with NCI-H322M lung, 131% and 106% and 99.2%; in the assay on HOP-62 NSCLC it was 92.5% and 103% and 90.9%; in the assay with NCI-H460 lung, 103% and 101% and 116%; with HOP-92 NSCLC, 104% and 105%. Further, the growth with NCI-H522 lung was 102% and 101%; with A549/ATCC NSCLC, 105% and 97%; in the assay with 786-0 renal, 98.9% and 101% and 94.7%; with COLO 205 colon, 107% and 134%; in the assay on DU-145 prostate it was 105% and 128%; in the assay with K-562 leukemia, 92.9% and 74.2%. Further, the growth with MALME-3M melanoma is 109% and 116%; in the assay with MDA-MB-231 breast, 84.3% and 91.9% and 109%; in the assay with RXF 393 renal it was 92.4% and 115% and 127%; with SF-268 CNS, 89.5% and 104% and 110%; in the assay with SF-295 CNS, 109% and 107% and 113%; in the assay with SF-539 CNS, 102% and 103% and 114%. Further, the growth in the assay on UACC-257 melanoma is 109% and 110%; with M14 melanoma it was 93.8% and 104% and 95.1%.
